# Data published in PMC4336329 (PLoS ONE, 2015).
# Out of some 310,000 compounds screened, about 14,000 (4.5%) showed an effect of 50% or more. Effects have a minus sign here. The sample holds strong results, similar compounds and a random draw of the others, so the mix is not that of the screen.
# Biological target: human ether-à-go-go-related gene (hERG) potassium channel (human, UniProt Q12809)
# Assay: primary screen, population patch clamp on CHO cells stably expressing hERG; higher = less effect of the substance
# 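Further: peak tail current of the secondary pulse compared with the same well before compound.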
# Sequence of human ether-à-go-go-related gene (hERG) potassium channel (Q12809 whole entry, looked up): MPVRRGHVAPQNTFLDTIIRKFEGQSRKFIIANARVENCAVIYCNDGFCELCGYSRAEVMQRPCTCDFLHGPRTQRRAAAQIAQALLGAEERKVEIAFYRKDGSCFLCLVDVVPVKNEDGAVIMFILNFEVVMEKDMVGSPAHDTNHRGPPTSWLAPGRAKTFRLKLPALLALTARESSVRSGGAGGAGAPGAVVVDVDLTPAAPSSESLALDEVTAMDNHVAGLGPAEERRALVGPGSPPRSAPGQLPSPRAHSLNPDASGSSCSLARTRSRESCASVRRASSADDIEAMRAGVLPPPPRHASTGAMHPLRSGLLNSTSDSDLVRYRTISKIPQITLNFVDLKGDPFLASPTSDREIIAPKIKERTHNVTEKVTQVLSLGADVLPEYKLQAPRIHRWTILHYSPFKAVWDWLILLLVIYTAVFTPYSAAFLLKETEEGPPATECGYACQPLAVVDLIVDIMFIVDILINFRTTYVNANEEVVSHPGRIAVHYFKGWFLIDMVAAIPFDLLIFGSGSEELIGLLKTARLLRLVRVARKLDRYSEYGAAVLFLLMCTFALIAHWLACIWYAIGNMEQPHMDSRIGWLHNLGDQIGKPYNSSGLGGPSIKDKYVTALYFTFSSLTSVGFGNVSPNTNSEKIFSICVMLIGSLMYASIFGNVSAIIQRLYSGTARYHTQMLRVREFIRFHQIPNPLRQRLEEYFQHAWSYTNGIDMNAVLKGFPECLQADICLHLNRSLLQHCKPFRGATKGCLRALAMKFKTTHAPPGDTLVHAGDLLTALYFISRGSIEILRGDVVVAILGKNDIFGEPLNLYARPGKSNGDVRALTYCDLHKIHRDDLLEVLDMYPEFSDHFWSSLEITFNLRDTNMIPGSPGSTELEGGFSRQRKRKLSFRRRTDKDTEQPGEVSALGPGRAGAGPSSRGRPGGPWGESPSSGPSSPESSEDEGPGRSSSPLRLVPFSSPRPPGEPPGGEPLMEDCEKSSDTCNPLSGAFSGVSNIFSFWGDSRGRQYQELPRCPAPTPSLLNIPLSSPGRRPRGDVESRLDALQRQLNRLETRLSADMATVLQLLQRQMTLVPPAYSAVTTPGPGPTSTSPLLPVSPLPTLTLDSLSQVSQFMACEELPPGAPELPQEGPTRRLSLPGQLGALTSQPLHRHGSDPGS
row,Compound,"hERG current change (%, negative = inhibition) at 10uM [%]"
1,CCCCCN(C(=O)CCC(=O)OCC(=O)c1ccc(F)c(F)c1)c1c(N)n(CCCC)c(=O)[nH]c1=O,-33.7
2,O=C1OCC/C1=C\c1ccc(O)cc1,12.3
3,CS(=O)(=O)N1CCCC(C(=O)NCCN2CCC(Cc3ccccc3)CC2)C1 (stereo not shown),-28
4,CCCN1CCN(S(=O)(=O)c2ccc(-n3cnnn3)cc2)CC1,-28
5,Cc1ccc(-n2cc(CNC(C)c3cnn(C)c3)c(-c3ccc(F)cc3)n2)cc1 (stereo not shown),-40
6,COc1ccc2nc(NC(=O)Cn3cnc4ccccc4c3=O)sc2c1,-4.49
7,Cc1c(Cl)cccc1NC(=O)COC(=O)c1c2c(nc3ccccc13)CCN(Cc1ccccc1)C2,2.82
8,Cn1ccnc1C1CCCCN1Cc1nc(-c2ccc(Cl)cc2)no1 (stereo not shown),-23.1
9,Cc1ccccc1Nc1nc(N)nc(CSc2ccccc2)n1,-21
10,COc1cccc(CNC(=O)C(=O)N2CCC3(CC2)OCCN3S(=O)(=O)c2ccc(C)cc2)c1,-57
11,Cc1ccc2oc(=O)c3cnn(CC(=O)NC4CCCCC4C)c3c2c1 (stereo not shown),8.43
12,Cc1onc(-c2ccccc2)c1C(=O)N1CCN(S(=O)(=O)c2ccccc2C(F)(F)F)CC1,22.6
13,CCN(C(=O)CSc1n[nH]c(-c2cccs2)n1)C1CCS(=O)(=O)C1 (stereo not shown),12.2
14,CCN(CC)c1nc(-c2ccccc2)nc2ccccc12.Cl,-32.5
15,COc1ccc(CSC(=N)N)cc1[N+](=O)[O-].Cl,-3.72
16,CSc1cccc(CN2CCC(CCC(=O)NC3CC3)CC2)c1,-62.6
17,O=C(C1=C[C@@H](C2CCCCC2)C[C@@H](OCc2ccc(CO)cc2)O1)N1CCN(Cc2ccc3c(c2)OCO3)CC1,4.46
18,O=C(NCC(c1ccco1)N1CCc2ccccc2C1)c1ccc(Cl)c([N+](=O)[O-])c1 (stereo not shown),-55.5
19,O=C(CCN1CCCCC1)N=Nc1c(O)[nH]c2ccccc12,11.3
20,O=C(NCCc1nc2ccccc2[nH]1)/C(=C/c1ccc2c(c1)OCO2)NC(=O)c1ccccc1,-71.1
21,O=C(NCCCN1CCOCC1)NC12CC3CC(CC(C3)C1)C2,1.72
22,CSc1cccc(NC(=O)CCS(=O)(=O)c2cccc3nonc23)c1,-15.1
23,O=[N+]([O-])c1ccc(Oc2ccc(Oc3ccc(C(F)(F)F)cn3)cc2)nc1,-1.44

row,Compound,"hERG current change (%, negative = inhibition) at 10uM [%]"
1,O=c1cc(CCl)nc2sc3ccccc3n12,8.04
2,CCCCOc1ccc(N2CC(C(=O)NCc3ccco3)CC2=O)cc1 (stereo not shown),-14.5
3,CC(C)c1nc(SCC(=O)NCc2ccccc2)n[nH]1,2.8
4,C=CCOC(=O)C1=C[C@H](c2ccc(Br)cc2)[C@@H](CCCO)[C@H](OCC)O1,-55.3
5,Nc1nnc(Cc2cccc(Br)c2)s1,3.51
6,COc1ccc(CN2CCCC(CNC(=O)c3ccc(F)cc3)C2)c(C)c1C (stereo not shown),-75.5
7,COc1ccc(NC(=O)CN2C3CCC2CC(O)(c2cccnc2)C3)cc1OC (stereo not shown),0.385
8,COC(=O)[C@H](Cc1ccccc1)NC(=O)N1CCCCC1,9.93
9,O=C(NCc1ccco1)c1ccc([N+](=O)[O-])cc1Cl,-3.96
10,CCc1ccc(-c2cc3c(=O)n(CC(=O)NCCCN4CCC(Cc5ccccc5)CC4)nc(C)n3n2)cc1,2.48
11,O=C(NC1CCCc2c1cnn2-c1cc(F)cc(F)c1)c1ccncc1 (stereo not shown),-64.1
12,O=C(O)C(=O)O.c1ccc(COc2ccc(OCCCCN3CCCC3)cc2)cc1,-64
13,COc1ccc(N2CCN(CC(O)COC(c3ccc(F)cc3)c3ccc(F)cc3)CC2)cc1.O=C(O)C(=O)O (stereo not shown),-81.6
14,Cc1cccc2cc(CN(CCN3CCOCC3)C(=O)Nc3ccccc3F)c(=O)[nH]c12,-20.6
15,O=C(O)CCCSc1nccn1-c1ccccc1,22.3
16,Cc1ccc(C2OC(=O)C=C2c2ccccc2)cc1 (stereo not shown),3.71
17,CC(C)(Oc1ccc(Cl)cc1)C(=O)NCCN1C(=O)S/C(=C/c2cccnc2)C1=O,-62.9
18,Cc1ccccc1NC(=S)NC(C)C(c1cccs1)N1CCOCC1 (stereo not shown),2.05
19,COc1ccc(S(=O)(=O)Cc2ccc(C(=O)NC3CC3)o2)cc1,-2.21
20,Cc1cc(C)cc(C(=O)N2CCC(CCC(=O)NC3CC3)CC2)c1,-2.09
21,CC(C)N1CCC(=NNC(=O)c2cccs2)CC1,25.6
22,Cc1cc(OCCSc2nnc(-c3cccs3)n2C)ccc1Cl,-22.5
23,CC1(C)Cc2ccccc2-c2nnc(SCC(=O)Nc3ccc4c(c3)OCO4)n21,-63.2

row,Compound,"hERG current change (%, negative = inhibition) at 10uM [%]"
1,CC(C)N1CCN(Cc2nc3ccccc3s2)CC1CCO (stereo not shown),-37.6
2,Cc1[nH]c2ccccc2c1C(c1ccncc1)N1CCN(c2ccccn2)CC1 (stereo not shown),8.61
3,Cc1cc(SCC(=O)OCC(=O)N(C)C2CCS(=O)(=O)C2)c(C)cc1Br (stereo not shown),-73.1
4,CS(=O)(=O)N1Cc2ccccc2CC1C(=O)OCC(=O)Nc1ccc2ccccc2c1 (stereo not shown),7.36
5,O=C(NCC1CCCN(C(=O)CN2CCCCC2)C1)c1ccccc1Cl (stereo not shown),13
6,C=CCn1nc2ccccc2c1OC,3.76
7,O=C(CCS(=O)(=O)c1cccc2nsnc12)N1CCN(c2ccccc2F)CC1,-30.3
8,O=C(Cn1cnc2c(nnn2Cc2ccccc2F)c1=O)NCC1CCCO1 (stereo not shown),-3.88
9,CCOc1ccccc1N1CCN(C(=O)COc2ccc3c(C)cc(=O)oc3c2)CC1,-6.28
10,CN1CCN(Cc2nnc3n2-c2ccc(Cl)cc2C(c2ccccc2)=NC3)CC1.O=CO,-64.7
11,CCNc1cc2n(c(=O)n1)CCc1cc(OC)c(OC)cc1-2,-19.5
12,O=C(NCCCN1CCC(Cc2ccccc2)CC1)C1CC(=O)N(C2CCCCCC2)C1 (stereo not shown),-66.8
13,COCCN1C(=O)c2cc(C(=O)Nc3cccc(F)c3)ccc2C1Nc1cccc(F)c1 (stereo not shown),7.71
14,O=C(Cc1cccc2ccccc12)NCC1CCCO1 (stereo not shown),-5.85
15,O=C(CN1C(=O)S/C(=C\c2cccc(Cl)c2)C1=O)NCCCn1ccnc1,-51.2
16,CC(Sc1ccccc1)C(=O)NCC(c1ccco1)N1CCCCC1 (stereo not shown),-9.36
17,CCOC(=O)C1(Cc2ccc(O)cc2)NC(c2ccccc2F)C2C(=O)N(C)C(=O)C21 (stereo not shown),-2.04
18,Oc1ccc2ccccc2c1CN1CCN(C/C=C/c2ccccc2)CC1,14
19,C[C@]12C[C@H](O)[C@@H]3c4ccc(O)cc4CCC3[C@@H]1CCC2=O (stereo partly shown),9.39
20,CCOC(=O)Nc1cccc2ccccc12,1.14
21,COC(=O)c1c(NC(=S)Nc2ccc(F)cc2[N+](=O)[O-])sc2c1CCCCC2,4.46
22,Cc1ccc(/C=N\NC(=O)Cc2noc3ccccc23)cc1,15.6
23,Cc1ccc(N2C(=O)C3CC(c4ccccc4)=C4C5C=CC(C6C(=O)N(c7ccc(C)cc7C)C(=O)C56)C4C3C2=O)c(C)c1 (stereo not shown),7.82

row,Compound,"hERG current change (%, negative = inhibition) at 10uM [%]"
1,COC(=O)c1[nH]c(C)c(/C(O)=C2\C(=O)C(=O)N(CCN(C)C)C2c2cc(OC)ccc2OC)c1C (stereo not shown),13.6
2,O=C(Nc1ccc(N2CCOCC2)c(Cl)c1)c1cc(F)c(F)cc1Cl,-20.9
3,O=C(/C=C/c1cccc(F)c1)N1CCN(c2ncccn2)CC1,7.29
4,Cc1cccc(NC(=O)NCC(c2ccc(F)cc2)N2CCN(C)CC2)c1 (stereo not shown),-42.6
5,CN1CCN(CCCNC(=O)c2ccc3c(c2)N(Cc2ccccc2)CCS3)CC1,-23.6
6,COc1cc2c(c(OC)c1OC)-c1c(cc(OC)c(OC)c1OC)C[C@H](C)[C@H](C)C2,-71.9
7,COC(=O)c1cccc(N(CC(=O)NC2CCCC2)C(=O)CNC(=O)c2cccs2)c1,-1.26
8,COc1ccc(Nc2nnc(-c3ccccc3)c3ccccc23)cc1C(=O)N1CCCCC1,-73
9,Cc1ccc(C(=O)CSc2cc(C)[nH]c(=O)n2)cc1,6.76
10,CCC(=O)N1N=C(c2ccc(NS(C)(=O)=O)cc2)CC1c1ccc(C)cc1 (stereo not shown),-44.7
11,CC(=O)Nc1ccc(S(=O)(=O)N2c3ccccc3NC(=O)CC2C)c(Cl)c1 (stereo not shown),11.9
12,O=C(c1ccc([N+](=O)[O-])cc1)N1CCSC1c1ccccc1 (stereo not shown),-39.3
13,COc1ccc(CNC(=O)C2CCN(C(=O)[C@@H]3Cc4ccccc4CN3)CC2)cc1,-24.8
14,Cc1ccc(C)c(CN2CCC(n3nnc4cc(F)ccc43)CC2)c1,-21.2
15,Cc1ccc(-c2nc(C3CCCN(S(=O)(=O)c4ccc(C)cc4)C3)no2)cc1 (stereo not shown),12.2
16,C[N+](C)(C)CCN1C(=O)CSC1=O.[I-],10.3
17,CCN1C(=O)CSc2ccc(C(=O)NC3CCCCC3)cc21,-5.4
18,c1ccc(Cn2cc(CSc3ccccc3)nn2)cc1,-11
19,O=C(N/N=C/c1cc(Cl)cc([N+](=O)[O-])c1O)C(O)(c1ccccc1)c1ccccc1,-53
20,C=C1CC(C)OC(c2ccccc2OCC(O)CN2CCCCC2)C1 (stereo not shown),-72.4
21,O=[N+]([O-])c1cc(-n2cnnn2)ccc1N1CCC(Cc2ccccc2)CC1,-54.9
22,CCN(CC)c1ccccc1,12.7
